Tau fluor counter – counter-screen for tau fibril formation inhibitors; tau K18 P301L Alexa594 fluorescence, heparin fibrillization; AID 1463; Potency, µM (titrated, usually from 57.7 µM); actives 0.93% (n = 280,000); note: nearly all actives have a fitted effect of over 55% in size
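Human K18 P301L tau (15 uM unlabeled plus 0.24 uM Alexa 594-labeled, final) in 100 mM sodium acetate pH 7 was mixed with compound and 20 uM heparin and incubated 6 hr at 37 C.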
Tau fibril ThT – blocks human tau fibril formation measured by thioflavin T; P10636; recombinant tau K18 P301L, heparin-induced fibrillization, ThT fluorescence; Potency, µM (top dose mostly 57.4 µM), hits mostly inhibitors; actives 2.1% (n = 270,000); note: nearly all actives have a fitted effect of over 55% in size
Target sequence (P10636 561-689 P618L limits assumed): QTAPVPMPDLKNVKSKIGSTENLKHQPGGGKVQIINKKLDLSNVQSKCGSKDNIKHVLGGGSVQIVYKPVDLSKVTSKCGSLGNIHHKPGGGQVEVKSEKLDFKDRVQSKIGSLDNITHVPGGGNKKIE
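Using a mix of unlabeled (15 uM) and Alexa 594-labeled (0.24 uM) tau K18 P301L, heparin-triggered fibrillization over 6 hr at 37 C was scored by ThT fluorescence.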
TexasRed fluor – Texas Red fluorescence interference in TRb-SRC2 counter-screen; TRb/SRC2 Texas Red total fluorescence interference; Potency, µM (top dose mostly 106 µM); actives 0.29% (n = 280,000); active = well fitted curve in either direction with a large enough effect; inconclusive = small, poorly fitted or top-dose-only effect
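Flags fluorescent or light-absorbing compounds by total fluorescence, S + 2P, at 555 nm excitation and 632 nm emission. Mixture: 20 nM Texas Red SRC2 peptide, 0.6 uM human TRb LBD, 1 uM T3, 5% DMSO; compound exposure 5 h at ambient temperature.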
TRb SRC2 PPI – TRbeta-SRC2 interaction inhibition | P10828 | TRbeta-SRC2 peptide binding, fluorescence polarization; receptor liganded with 1 µM T3 | Potency, µM (doses to about 106 µM), actives largely listed as inhibitors | actives 0.065% (n = 280,000); note: nearly all actives have a fitted effect of over 50% in size
Target sequence (P10828 whole entry, looked up): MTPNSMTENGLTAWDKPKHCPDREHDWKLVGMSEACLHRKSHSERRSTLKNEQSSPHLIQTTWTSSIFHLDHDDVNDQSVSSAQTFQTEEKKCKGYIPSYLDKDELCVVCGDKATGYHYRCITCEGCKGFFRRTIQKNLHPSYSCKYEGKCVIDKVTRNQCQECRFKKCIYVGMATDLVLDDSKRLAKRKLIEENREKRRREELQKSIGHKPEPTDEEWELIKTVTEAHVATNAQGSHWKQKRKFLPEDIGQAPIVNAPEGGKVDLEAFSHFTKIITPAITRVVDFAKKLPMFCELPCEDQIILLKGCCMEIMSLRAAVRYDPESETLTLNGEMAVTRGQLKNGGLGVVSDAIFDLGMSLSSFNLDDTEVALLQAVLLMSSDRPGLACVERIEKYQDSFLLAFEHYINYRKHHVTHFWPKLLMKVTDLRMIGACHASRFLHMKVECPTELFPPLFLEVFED
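Assay buffer: 20 mM Tris-HCl, 100 mM NaCl, 10% glycerol, 1 mM EDTA, 0.01% NP-40, 1 mM DTT, 1 uM T3, 5% DMSO; TRb LBD 0.6 uM, Texas Red SRC2 20 nM; FP after 5 hr.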
Tau fibril FP – inhibitors of human tau fibril formation; Potency, µM (highest dose often 57.7 µM), actives largely listed as inhibitors; P10636; actives 0.39% (n = 280,000); K18 P301L tau heparin fibrillization, Alexa594 FP, 6 h; note: nearly all actives have a fitted effect of over 55% in size
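Heparin (20 uM) drove fibril formation of recombinant tau K18 P301L, 15 uM unlabeled with 0.24 uM Alexa 594 label, for 6 hr at 37 C in 100 mM sodium acetate pH 7. Fluorescence polarization (555/632 nm) read 1 hr after 30 uM ThT.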
Large screens that a line does not name were inactive; [ ] = remark or other dose. An excerpt weighted towards active compounds, which were near 3.1% of everything screened. Unless noted, calls come from the whole dose curve; as a rule, active = well fitted curve in the direction sought with a large enough effect; inconclusive = small, poorly fitted or top-dose-only effect, or another doubt; inactive = no such curve, though single readings can be large; an effect the other way counts as inactive or inconclusive.

Oc1[nH]c2ccccc2c1N=NC(=S)N1CCOCC1	Tau fibril ThT 8.9µM
O=C(O)CN1C(=O)/C(=C/c2ccc(SCc3ccccc3)o2)SC1=S	Tau fibril ThT 13µM
N#C/C(=C\c1ccc(-c2cccc([N+](=O)[O-])c2)o1)C(=O)Nc1nc(-c2cccs2)cs1	Tau fluor counter inconclusive, Tau fibril ThT 2µM
COc1cc(O)c(C(=O)c2ccccc2)cc1O	Tau fluor counter 12.6µM[quencher], Tau fibril ThT 7.94µM, Tau fibril FP 14.1µM
Cn1c(=O)c2c(SCC(=O)NCC3CCCO3)nc(-c3cccc(F)c3)nc2n(C)c1=O (stereo unspecified)	none
COC(=O)c1cc(C)nc(Sc2ccccc2N)n1	Tau fluor counter inconclusive, Tau fibril ThT 28µM, Tau fibril FP inconclusive
CCN1C(=O)c2cccc3c(NS(=O)(=O)c4ccc(NC(C)=O)cc4)ccc1c23	none
Cn1cc(/C=C2\SC(=S)N(NC(=O)c3ccccc3Cl)C2=O)c2ccccc21	Tau fibril ThT 1.1µM
Cc1ccccc1N=Cc1cc2c(cc1[N+](=O)[O-])OCO2	none
CCCCC/C=C\C/C=C\C/C=C\C/C=C\CCCC(=O)C(F)(F)F	Tau fibril ThT inconclusive, Tau fibril FP inconclusive
O=C(CSc1ncc(S(=O)(=O)c2ccc(Br)cc2)c(=O)[nH]1)NCc1ccc(Cl)cc1	Tau fibril ThT inconclusive
Cn1c(=O)oc2cc(S(=O)(=O)N3CCC(C(=O)N4CCN(c5ccccc5F)CC4)CC3)ccc21	none
COc1ccc(C2CC(=O)c3cc(-c4nc(-c5cccc([N+](=O)[O-])c5)cs4)c(=O)n(-c4ccccc4C)c3C2)cc1 (stereo unspecified)	TexasRed fluor 89.1µM[quencher]
O=C1CCCC=C1[C@H](O)c1ccc([N+](=O)[O-])cc1	TexasRed fluor inconclusive
Cc1cccc(-n2c(O)c(C=Nc3cccc(O)c3)c3ccccc3c2=O)n1	none
COC(=O)CCSCCC(=O)OC	none (no result: Tau fluor counter, Tau fibril ThT, Tau fibril FP)
C(=N\Nc1nc2ccccc2[nH]1)/c1c[nH]c2ccccc12	Tau fluor counter 15.8µM[quencher], Tau fibril ThT 12.6µM
COc1ccc(S(=O)(=O)c2cc(NS(=O)(=O)c3ccc(Cl)cc3)c(C)c(C)c2O)cc1	Tau fibril FP inconclusive
COC(=O)c1ccccc1NC(=O)COC(=O)c1ccccc1N=Nc1ccc(N(C)C)cc1	Tau fluor counter inconclusive, Tau fibril ThT 4.47µM
Cn1nc(-c2ccccn2)nc2c(=O)n(C)c(=O)nc1-2	Tau fibril ThT 5.62µM, TRb SRC2 PPI inconclusive, Tau fibril FP inconclusive
CCc1ccc(C2/C=C\CNC(c3ccccc3)C(=O)N2Cc2ccc(C)cc2)cc1 (stereo unspecified)	none (no result: Tau fluor counter, Tau fibril ThT, Tau fibril FP)
COc1cc([N+](=O)[O-])cc(/C=N/NC(=O)c2cccnc2)c1O	Tau fibril ThT inconclusive
COC(=O)C1=C(C)N(Cc2cccnc2)C(=O)/C1=C\c1sccc1C	Tau fibril ThT 14.1µM
NC(CSS(=O)(=O)O)=NCCC12CC3CC(CC(O)(C3)C1)C2	Tau fibril ThT 3.5µM, Tau fibril FP inconclusive
CCc1ccc(NC(=O)c2ccc3nc(N)sc3c2)cc1	Tau fluor counter inconclusive, Tau fibril ThT inconclusive, Tau fibril FP 25µM
COc1cc2c(cc1NC(=S)Nc1cccc(C(F)(F)F)c1)oc1ccccc12	Tau fluor counter 12.6µM[quencher], Tau fibril ThT inconclusive, Tau fibril FP inconclusive
CCCCCNC(=O)c1ccc2c(=O)[nH]c3c(C(=O)NCC4CCCO4)sc(=S)n3c2c1 (stereo unspecified)	Tau fibril ThT 14µM
Cc1ccc(-n2ccnc(NCCc3ccc(S(N)(=O)=O)cc3)c2=O)c(C)c1	none
COc1cccc(C(=O)NCCSc2c(-c3ccc(F)cc3)[nH]c3ccccc23)c1OC	Tau fluor counter 5.01µM[quencher]
CC1CCN(C(=O)CSc2nc(-c3ccc(C(C)C)cc3)no2)CC1	Tau fibril ThT inconclusive
O=C(c1ccccc1F)N1CCN(c2ccc([N+](=O)[O-])c(NCc3cccnc3)c2)CC1	Tau fibril ThT 15.8µM
CCOC(=O)C1=C(Cc2ccc(Cl)cc2)C(=O)c2ccccc2C1=O	Tau fluor counter inconclusive, Tau fibril ThT 14µM, Tau fibril FP inconclusive
NS(=O)(=O)c1ccc(CCNC(=O)c2nc(SCc3ccccc3F)ncc2Cl)cc1	none
CC(C)(C)OC(=O)N1CCC(c2c(C(=O)NCCN3CCc4ccccc4C3)cnn2-c2ccc(F)cc2F)CC1	none
CC(C)CN1C=C2C(=O)C(C)(OC(=O)C3CCCC3)C(=O)C=C2C=C1c1ccsc1 (stereo unspecified)	Tau fibril ThT inconclusive
CCOc1ccc(NC(=O)CSc2oc(-c3ccco3)nc2S(=O)(=O)c2ccccc2)cc1	Tau fluor counter inconclusive, Tau fibril FP inconclusive
CC(C)(C)C1=CC=C(C(C)(C)C)C(=O)C1=O	Tau fluor counter inconclusive, Tau fibril ThT 18µM, Tau fibril FP 18µM
O=C(NCCCN1CCCCC1)c1ccc2c(c1)sc1nc(-c3ccc(F)cc3)cn12	Tau fibril ThT inconclusive, TexasRed fluor 0.0009µM[quencher]
CCC(=O)Nc1ccc(/C=C(\C(C)=O)C(=O)c2ccccc2)cc1	none
CCOc1cc(C(=O)N2CCc3c([nH]c4ccccc34)C2c2ccccc2)cc(OCC)c1OCC (stereo unspecified)	none
Cc1ccc(CN2C(=O)C3(c4ccccc42)N(c2cccc(F)c2)C(=O)CS3(=O)=O)cc1 (stereo unspecified)	none
C=C(CCC12O[C@H](C(=O)O)[C@@](O)(C(=O)O)[C@](C(=O)O)(O1)[C@H](OC(=O)/C=C/[C@@H](C)C[C@@H](C)CC)[C@H]2O)[C@@H](OC(C)=O)[C@H](C)Cc1ccccc1	Tau fibril ThT inconclusive
OCC(CO)(CO)N=Cc1c(O)ccc2ccccc12	Tau fluor counter inconclusive, Tau fibril ThT 25µM, TRb SRC2 PPI inconclusive, Tau fibril FP inconclusive
CCCC[C@@H]1CCCO[C@@](C(=O)NCc2ccccc2)(C(F)(F)F)C1	none (no result: Tau fluor counter, Tau fibril ThT, Tau fibril FP)
Cc1cccc(Cn2cc(C(=O)Nc3ccc(F)c(C(F)(F)F)c3)ccc2=O)c1	Tau fluor counter inconclusive, Tau fibril FP 25µM
Nc1c(N=Nc2cccc(Cl)c2)c(=O)[nH]n1-c1ccccc1	Tau fluor counter inconclusive, Tau fibril ThT inconclusive
O=C(Cc1ccc(Cl)cc1Cl)Nc1cccc(S(=O)(=O)Nc2ccccc2F)c1	Tau fibril ThT inconclusive, Tau fibril FP 28µM
Cc1cccc(C(=O)N2CCc3cc(CNS(=O)(=O)c4ccc(Cl)s4)ccc32)c1	none
O=C(Nc1ccc2snnc2c1)Nc1cccc2ccccc12	Tau fluor counter 7.9µM[quencher], Tau fibril FP 25µM
CC(=O)Nc1cc(NC(C)=O)c(N=Nc2ccccc2)cc1C	Tau fluor counter inconclusive (no result: Tau fibril ThT)
Cc1[nH][nH]c(=O)c1N=Nc1ccc(Cl)cc1	Tau fibril ThT 8.9µM
N#Cc1cc2c(nc1SCC(=O)Nc1nccs1)CCCCC2	Tau fibril ThT inconclusive
